# FUS suppressor = qHTS for Suppressors of FUS Proteinopathy: Primary screen using FUS-linked yeast assay. S. cerevisiae FUS-expressing, growth rescue, OD600, 24 h. Potency, µM (highest dose often 76.6 µM), usual class: activators. actives 0.24% (n = 390,000). AID 1347120, 2019; further: nearly all actives have a fitted effect of over 55% in size
#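 Cultures pregrown in 2.5% raffinose medium are shifted to minimal medium containing 2% galactose to express toxic FUS. Compounds are tested at several concentrations. After 24hr at 30C, growth is quantified at 600 nm absorbance.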
# aSyn yeast inh = qHTS of alpha-syn Inhibitors. Yeast expressing alpha-synuclein, growth rescue, BacTiter-Glo, 24 h. Potency, µM (series often up to 46.1 µM), actives largely listed as activators. actives 0.14% (n = 370,000); further: nearly all actives have a fitted effect of over 65% in size
#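 Readout is rescue of growth in alpha-synuclein-expressing yeast, so inhibitors of toxicity appear as activators. Growth after 24 hr at 30 deg C in galactose medium is quantified by luminescence.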
# Abeta yeast res = qHTS for compounds that reverse cellular toxicity of Amyloid beta (A-beta) peptide in yeast: Primary Screen; yeast expressing A-beta42, growth rescue, OD600, 48 h; response scale: 0% DMSO, 100% iron-clioquinol control; Potency, µM (doses to about 46.1 µM), most hits filed as activators; actives 0.063% (n = 410,000); further: nearly all actives have a fitted effect of over 55% in size
#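 Growth rescue measured by 600 nm absorbance after 48 h yeast culture at 30 C with compound. Values normalized between DMSO and an equimolar ferric chloride plus clioquinol control.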
# TDP-43 yeast inh = qHTS of TDP-43 Inhibitors; Potency, µM (doses to about 46.1 µM), actives largely listed as activators; actives 1.8% (n = 410,000); TDP-43 expressing yeast growth rescue, BacTiter-Glo, 24 h; further: nearly all actives have a fitted effect of over 50% in size
#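 Readout is BacTiter-Glo luminescence of cell growth, so inhibitors register as activators. TDP-43-expressing yeast at OD600=0.02 in galactose medium, after raffinose pregrowth to mid-log, were incubated with compound for 24 hr at 30 deg C.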
# Hits are given with their value; – = inactive; ? = inconclusive; · = no result shown; [ ] = remark or other dose. Sampled rows, rich in hits. Any-hit rate of the full collection: about 2.1%. The call rests on the fitted dose curve; in most records, active means well fitted curve in the direction sought with a large enough effect; inconclusive means small, poorly fitted or top-dose-only effect, or another doubt; inactive means no such curve, though single readings can be large; an effect the other way counts as inactive or inconclusive.
SMILES,FUS suppressor,aSyn yeast inh,Abeta yeast res,TDP-43 yeast inh
CC(C)(C)OC(=O)NCCCCCc1nnc(SCc2ccccc2F)o1,–,–,–,?
COc1ccc(-c2cc(C(F)(F)F)n3nc(C(=O)Nc4sc5c(c4C#N)CCC(C)C5)cc3n2)cc1OC (configuration not stated),–,·,–,–
CCCn1c2ccccc2c2cnn(CC(=O)N(CCCOC(C)C)Cc3ccco3)c(=O)c21,?,·,–,–
Clc1cccc(CNc2ccn3nc(-c4cccs4)cc3n2)c1,–,?,?,17.8µM
CCCOc1cc(C)c(S(=O)(=O)NCc2cccs2)cc1C,–,10µM,–,20µM
CC(=O)c1ccc(NC(=O)c2noc(C(C)C)c2[N+](=O)[O-])cc1,–,–,–,17.8µM
Cn1ncc2c(Nc3cc(C(F)(F)F)ccc3Cl)ncnc21,–,·,–,14µM
Cc1ccc(Cl)cc1N1CCN(C(=O)c2ccc(CS(=O)Cc3ccc(Cl)cc3)o2)CC1 (configuration not stated),?,?,–,20µM
O=C(CC(c1ccccc1)c1ccccc1)OCn1nnc2ccccc2c1=O,–,–,–,18µM
O=c1c2ccccc2nc(/C=C/c2ccc(Cl)cc2)n1CCO,–,–,–,11µM
COc1ccc(N2CCC(CNC(=S)Nc3cc(C)ccc3C)C2)cc1 (configuration not stated),–,?,?,14.1µM
COc1ccc(CCC(=O)NCc2nc3cccnc3n2Cc2ccc(OC)cc2)cc1,–,·,–,–
COCCNc1nc2cc(-c3ccccc3C)sc2c(=O)n1C,?,–,–,–
Cn1c(C(=O)Nc2ccccc2)cc2sccc21,–,–,–,12.6µM
COc1ccc(NC(=O)CN(C)C(=O)c2cn(-c3ccccc3)nc2-c2ccc(F)cc2)cc1,?,–,–,25µM
COC(=O)NC(=S)Nc1ccc(Oc2ccc(Cl)cc2Cl)c(Cl)c1,–,–,–,17.8µM
COc1ccc(-c2[nH]c(-c3ccccc3)nc2SCC(=O)Nc2ccc3c(c2)OCO3)cc1,–,·,–,–
Cc1ccc2nc3ccc(N4CCCCCCC4)nn3c(=O)c2c1,–,–,–,22.4µM
COc1ccc(/C=C/C(=O)c2ccc3c(c2)OCCO3)cc1[N+](=O)[O-],–,–,–,13µM
S=C(NCCc1ccccc1)Nc1ccc(N2CCCCC2)cc1,–,–,8.9µM,–
O=C(COc1ccccc1)Nc1nnc(-c2ccc(Cl)s2)o1,–,17.8µM,?,8.91µM
Cc1oc(-c2ccc(C(=O)NCc3ccccc3)cc2)nc1CN1CCc2ccccc21,–,·,–,–
Cc1ccc(C)c(CSc2nc3ncccc3[nH]2)c1,–,·,–,–
Cc1ccc(-n2cc(-c3ccccc3)c3c(NC4CCCC4)ncnc32)cc1,–,·,–,35.5µM
CCOC(=O)C1CCN(c2cc3c(cc2NC(=O)c2ccc(Cl)cc2)n(C)c(=O)n3C)CC1,–,·,–,–
SMILES,FUS suppressor,aSyn yeast inh,Abeta yeast res,TDP-43 yeast inh
CCOC(=O)c1ccc(Oc2nc(NC(C)(C)C)nc(N(C)C)n2)cc1,–,–,–,22µM
Clc1cccc(CNc2ccn3nc(-c4ccc(OCCN5CCOCC5)cc4)cc3n2)c1,–,?,–,–
N/C(=N\OC(=O)c1ccc(Cl)c([N+](=O)[O-])c1)c1ccccn1,–,–,–,16µM
Cc1ccc(C)c(N2CCN(C(c3ccc(F)cc3)c3nnc(-c4ccccc4)o3)CC2)c1 (configuration not stated),–,·,–,–
O=c1c2ccc([N+](=O)[O-])cc2ncn1CCOc1ccc(Cl)cc1,–,–,–,25µM
CCC(=O)N1CCc2cc(S(=O)(=O)NCCC(=O)Nc3ccc(C)cc3C)ccc21,–,·,–,–
Cc1cc(C)c(S(=O)(=O)N2CCN(C(=O)c3ccc(-n4nc(C)c(Cl)c4C)cc3)CC2)c(C)c1,16µM,–,–,?
CCCCc1c(C)c2cc(C)ccc2[nH]c1=O,–,–,–,10µM
COc1ccccc1CN1CC(C(=O)NCCCc2ccc(F)cc2)CCC1=O (configuration not stated),15.8µM,–,–,–
O=C(c1ccco1)N(Cc1cccnc1)c1nc2c(F)cccc2s1,–,·,–,–
Cc1ccc(Cl)cc1NC(=O)C1CCN(S(=O)(=O)c2cccc3nonc23)CC1,–,·,–,–
COc1ccccc1Cc1c(-c2ccc(Cl)cc2)nc2c(C)cc(Br)cn12,?,–,–,25.1µM
CCCc1c(C)c2cc(C)ccc2[nH]c1=O,–,–,–,–
CCCNC(=O)OCc1cccnc1Sc1ccc(C)cc1,–,–,–,20µM
O=C1[C@@H]2CSC(c3ccc(F)cc3)N2C(=O)N1c1ccc(Cl)cc1 (some centres not stated),–,·,–,14µM
O=C(COc1ccc(Br)cc1)N(Cc1nnc(-c2ccccc2Cl)o1)C1CC1,?,?,–,20µM
Brc1ccc(C=C2C=c3ccccc3=C2)cc1,·,–,·,·
COCCNc1nc2cc(-c3ccccc3OC)sc2c(=O)n1C,–,–,–,14µM
CCCCCc1cc(O)c2c(C)cc(=O)oc2c1,–,–,–,3.16µM
COc1cc2c(NC3CCN(C)CC3)nc(N3CCCN(C)CC3)nc2cc1OCCN(C)CCN(C)C,·,–,·,·
O=C(COc1ccc([N+](=O)[O-])cc1)Nc1cccnc1,–,–,–,–
C=C(/C=C/c1ccc(N(C)C)cc1)c1nc2ccccc2s1,·,–,·,·
CC(C)CN(CC(C)C)c1ccc(/C=C/c2ccnc3ccccc23)cc1,·,–,·,·
C/C(=N/NC(=O)CSc1nnc(SCc2ccc(C)cc2)s1)c1cccc(O)c1,–,·,·,·
CCOC(=O)C1=CCN(S(=O)(=O)c2cccc(Cl)c2)C1c1ccc(Br)cc1 (configuration not stated),?,20µM,–,–
SMILES,FUS suppressor,aSyn yeast inh,Abeta yeast res,TDP-43 yeast inh
CSc1nc2ccccc2n1Cc1cccc(F)c1,–,–,–,18µM
O=C(CCC1CCCCC1)Nc1ccccc1-c1ccccc1,–,–,–,14µM
COc1cc2c(NC3CCN(C)CC3)nc(N3CCCN(C)CC3)nc2cc1OCCCN1CCOCC1,·,–,·,·
Cn1c(=O)c(S(=O)(=O)C(C)(C)C)c(O)c2ccccc21,·,–,–,2.82µM
C=Cc1ccc(Cn2c(C(=O)O)c(CNCc3ccccc3)c3ccc(C)cc32)cc1,?,–,–,–
CCOc1cc2c(c3c1C(c1ccccc1)N(S(=O)(=O)c1ccc(C)cc1)C3)C(=O)C=CC2=O (configuration not stated),–,–,–,13µM
Cc1ccc(CN2CCCn3nc(C(=O)NCCc4cccc(C)c4)cc3C2=O)cc1,?,·,–,–
Cn1nnc(NC(=S)NC(=O)c2ccc3ccccc3c2)n1,–,–,–,?
COc1cccc(C(NC(C)=O)c2nc(-c3ccc(C)c(C)c3)cs2)c1 (configuration not stated),–,18µM,–,–
O=C(N[C@@H]1C/C=C\C[C@@H](CC(=O)N(CCO)Cc2ccccc2)C(=O)N[C@@H](c2ccccc2)COC1=O)OCC1c2ccccc2-c2ccccc21,?,–,–,–
COc1ccc(C(=O)N(Cc2ccco2)Cc2cccs2)c(OC)c1,·,–,·,·
Cc1ccc(SC2=C(C(=O)O)CCCC2)cc1,–,–,–,10µM
COc1ccc(-n2cc(C(=O)NCCc3ccc(C)cc3)c3ccccc3c2=O)cc1,–,·,–,18µM
Cc1ccc(CN2CCCn3nc(C(=O)NCC(C)c4ccccc4)cc3C2=O)cc1 (configuration not stated),–,·,–,–
COc1ccc(C2Nc3ccc(NC(C)=O)cc3C(=O)N2Cc2ccccc2)cc1COc1ccc(NC(C)=O)cc1 (configuration not stated),·,–,·,·
Fc1ccc2[nH]c3c(Cl)ncnc3c2c1,–,–,–,?

# Bioassay records deposited in PubChem BioAssay by National Center for Advancing Translational Sciences (NCATS).
